# Assay results reported in PubChem BioAssay (NCATS).
# Values without a mark were called inactive. Records with an inconclusive call do not appear. Calls of active or inactive are those of the source. Calls follow the shape of the dose curve; as a rule, active = well fitted activation curve with a large enough effect; inconclusive = small, poorly fitted or top-dose-only effect; inactive = flat fitted curve, though single readings scatter.
# Test: Cellular Toxicity (caspase-3) Hek293 (AID 664);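 also: cells exposed to compound for 16 h at 37 °C before readout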
# Details: HEK293 caspase-3 activation, DMSO = 0%, 100 µM tamoxifen = 100%; at 92.2 µM (top of the series)
# How it was run: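 Luminescent Caspase-Glo 3/7 readout (aminoluciferin release) in HEK293 cells after 16 h compound treatment, 37 °C. Normalization: DMSO = basal, 100 uM tamoxifen = 100% stimulation. Concentration-response fitted with standard Hill equation for AC50.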
row,Structure (SMILES),caspase-3 activation
1,Nc1cnn([C@@H]2O[C@H](CO)[C@@H](O)[C@H]2O)c(=O)n1,-2.69%
2,CCCCCCCCOc1ccc(C(=O)O)cc1,-2.79%
3,Oc1c(Cl)cc(Cl)c(Cl)c1Cl,1.49%
4,CC(C)OCC1CO1 (centres undefined),-0.484%
5,C/C(Cl)=C/CCl,-0.884%
6,c1ccc(COCc2ccccc2)cc1,2.76%
7,O=[N+]([O-])c1cccc(I)c1,-1.61%
8,c1ccc2c(c1)ccc1ccccc12,-0.803%
9,Nc1ccc(N=Nc2ccccc2)c(N)c1,-11.8%
10,Nc1cc(C(=O)O)c(O)c(S(=O)(=O)O)c1,0.407%
11,Oc1ccc2c(c1)OCO2,-2.85%
12,c1ccncc1,-0.0676%
13,C/C=C/C=C/C=O,29%
14,CCN(CC)c1ccc2c(C)cc(=O)oc2c1,0.453%
15,c1c[nH]cn1,-0.608%
16,O=C(O)/C=C/c1ccc(/C=C/C(=O)O)cc1,-11.2%
17,CC(=O)OC(C(=O)c1ccccc1)c1ccccc1 (centres undefined),-0.138%
18,CCc1ccc(C(c2ccc(CC)cc2)C(Cl)Cl)cc1,1.15%
19,COc1cc(-c2ccc(N=C=O)c(OC)c2)ccc1N=C=O,2.71%
20,CCOC(=O)C1OC1c1ccccc1 (centres undefined),0.955%

# Test: Cellular Toxicity (caspase-3) N2a (AID 665);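 also: compound exposure lasted 16 h at 37 °C before readout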
# Details: N2a cells, luminescence, normalized: DMSO 0%, 10 µM staurosporine 100%; series mostly up to 92.2 µM
# How it was run: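 Luminescent Caspase-Glo 3/7 readout in N2a mouse neuroblastoma cells after 16 h compound exposure at 37 °C. Signal scaled to DMSO (basal) and 10 uM staurosporine (100%). Concentration-response fitted with Hill equation for AC50.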
row,Structure (SMILES),outcome
1,CCCCCCc1ccc(-c2ccc(C#N)cc2)cc1,inactive
2,Nc1cnn([C@@H]2O[C@H](CO)[C@@H](O)[C@H]2O)c(=O)n1,inactive
3,CCCCCCCCOc1ccc(C(=O)O)cc1,inactive
4,Oc1c(Cl)cc(Cl)c(Cl)c1Cl,inactive
5,CC(C)OCC1CO1 (centres undefined),inactive
6,C/C(Cl)=C/CCl,inactive
7,CCCCNCC,inactive
8,O=c1[nH]ncc2ccccc12,inactive
9,c1ccc(COCc2ccccc2)cc1,inactive
10,O=[N+]([O-])c1cccc(I)c1,inactive
11,Nc1ccc2c(c1)C(=O)c1ccccc1C2=O,inactive
12,c1ccc2c(c1)ccc1ccccc12,inactive
13,Nc1ccc(N=Nc2ccccc2)c(N)c1,inactive
14,Cc1ccc(C(=O)O)cc1[N+](=O)[O-],inactive
15,COc1ccc([N+](=O)[O-])cc1N,inactive
16,OCC(CO)(CBr)CBr,inactive
17,Nc1cc(C(=O)O)c(O)c(S(=O)(=O)O)c1,inactive
18,Oc1ccc2c(c1)OCO2,inactive
19,c1ccncc1,inactive
20,CC(=O)OC1CC(C)OC(C)O1 (centres undefined),inactive

row,Structure (SMILES),outcome
1,O=C(OCc1ccccc1)c1ccccc1O,inactive
2,C/C=C/C=C/C=O,inactive
3,CCN(CC)c1ccc2c(C)cc(=O)oc2c1,inactive
4,c1c[nH]cn1,inactive
5,c1ccc(SCCSc2ccccc2)cc1,inactive
6,O=C(O)/C=C/c1ccc(/C=C/C(=O)O)cc1,inactive
7,CCCCOC(=O)COc1ccc(Cl)cc1Cl,inactive
8,CC(=O)OC(C(=O)c1ccccc1)c1ccccc1 (centres undefined),inactive
9,CCCCCCN,inactive
10,CC(=O)Nc1cccc(C)c1,inactive
11,CCC(Cl)CC(Cl)C(Cl)C(Cl)C(Cl)C(C)Cl (centres undefined),inactive
12,COc1ccc(C)cc1N,inactive
13,CCc1ccc(C(c2ccc(CC)cc2)C(Cl)Cl)cc1,inactive
14,C[C@@H]1CC2(OC(O)[C@]3(C)O[C@H]23)O[C@H]2C[C@@]3(C)[C@@H]4CC[C@H]5C(C)(C)C(O[C@@H]6OC[C@@H](O)[C@H](O)[C@H]6O)CC[C@@]56C[C@@]46CC[C@]3(C)[C@@H]12 (some centres undefined),inactive
15,O=[N+]([O-])c1ccccc1Nc1ccccc1,inactive
16,C=CC1CO1 (centres undefined),inactive
17,COc1cc(-c2ccc(N=C=O)c(OC)c2)ccc1N=C=O,inactive
18,CCOC(=O)C1OC1c1ccccc1 (centres undefined),inactive
19,COc1ccc(C(=O)Nc2ccccc2)cc1[N+](=O)[O-],inactive
